Source: PubChem (National Center for Advancing Translational Sciences (NCATS))
Compounds with a hit are over-represented: about 21% of the library has one in this group of screens.
Pf growth 48h: inhibits P. falciparum growth in the first generation, 48 h; P. falciparum luciferase growth in erythrocytes, 48 h; Potency, µM (top dose mostly 28.7 µM), for the others: at the top dose activity change, negative = inhibition, hits mostly inhibitors; 310,000 compounds, 5.9% hits; AID 504832; also: potency is read from the fitted curve at half-maximal effect; % is scaled to controls: 0 for no effect and ±100 for the full control effect
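A one-generation exposure of luciferase-tagged malaria parasites in RPMI 1640/Albumax erythrocyte culture, 37 C and 5% CO2. Inhibition is inferred from decreased luminescence after adding detection reagent.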
Shiga toxin inh: blocks Shiga toxin action in Vero cells; Vero cells, Shiga toxin protein synthesis inhibition reporter; inhibition, % at 38.7 µM; 290,000 compounds, 9.2% hits; in the data active = inhibition mostly above about 28%, no sharp cut-off; inactive = mostly below about 43%; also: 0% is about no effect
CHX counter: counter-screen for Shiga toxin inhibitors: cycloheximide protein synthesis inhibition | max response, % | 300,000 compounds, 12% hits | cell reporter, cycloheximide protein synthesis inhibition counterscreen; in the data active = max response mostly above about 13%, no sharp cut-off; inactive = mostly below about 14%; also: read at 38.3 µM for the half of the compounds with a filed dose; 0% is about no effect
Pf growth 96h: inhibits malaria parasite growth, 96 h; P. falciparum luciferase reporter growth, 96 h; Potency, µM (top dose mostly 28.7 µM), without a hit: at the top dose activity change, negative = inhibition, most hits filed as inhibitors; 320,000 compounds, 6.9% hits; AID 504834; also: potency is read from the fitted curve at half-maximal effect; % is scaled to controls: 0 for no effect and ±100 for the full control effect
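96 h incubation, 37 C, 5% CO2, of luciferase-reporter P. falciparum-infected RBCs (2% hematocrit, 0.05% parasitemia final) with test compounds; endpoint luminescence.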
SARS PLP yeast: inhibitors of SARS-CoV papain-like protease in yeast | S. cerevisiae expressing SARS-CoV PLpro, growth rescue | Potency, µM (top dose mostly 32.9 µM), for inactives: top-dose activity, positive = growth rescue, most hits filed as activators | 330,000 compounds, 0.19% hits; calls by dose curve; also: potency is read from the fitted curve at half-maximal effect; 0% is about no effect; nearly all actives have a fitted effect of over 55% in size
NS1 inh: inhibitors of influenza NS1 protein function; Potency, µM (highest dose often 46.1 µM), for the others: top-dose activity, positive = more growth; 270,000 compounds, 0.4% hits; AID 2326; calls by dose curve; also: potency is read from the fitted curve at half-maximal effect; actives are rising curves; nearly all actives have a fitted effect of over 50% in size
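In this qHTS, NS1 from influenza A is expressed in budding yeast, where it slows growth. Cells are switched from glucose to 2% galactose medium (pH 6.0, -URA), treated with compound, and growth recovery is read at OD600.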
* marks the source's active call; other numbers are inactive results; ? = inconclusive; . = not tested or not shown; [ ] = remark or other dose. Unless noted, calls follow the shape of the dose curve; as a rule, active = well fitted inhibition curve with a large enough effect; inconclusive = small, poorly fitted or top-dose-only effect, or another doubt; inactive = no such curve, though single readings can be large or run the other way.

SMILES	Pf growth 48h	Shiga toxin inh	CHX counter	Pf growth 96h	SARS PLP yeast	NS1 inh
O=C(c1ccccc1)c1cc(F)c(N2CCOCC2)cc1Cl	9%	23	15	9.3µM*	-17%	-55%
CCCCOC(=O)c1ccc(O)cc1	39%	14	11	12%	-23%	8%
O=C(Cc1ccc(S(=O)(=O)N2CCCCC2)s1)Nc1ccc(F)cc1F	-26%	10	-2	13µM*	5%	29%
Cc1ccccc1N=Cc1c(O)n(-c2nccs2)c(=O)c2ccccc12	10%	-5	-3	-20%	20%	18%
COC(=O)C1=C(CN2CCN(C)CC2)NC(=O)NC1c1cc(C)ccc1C (stereo not given)	?	-8	-2	.	0%	-3%
CNC(=O)c1ccsc1NC(=O)c1sc2ccccc2c1Cl	105%	27	22*	113%	-20%	11%
CC(C)NC(=O)c1cc(-c2ccc(Br)cc2)on1	186%	122*	49*	?	2%	-1%
COc1ccc(S(=O)(=O)Cc2ccc(C(=O)N3CCN(c4cc(C)ccc4C)CC3)o2)cc1	7%	-5	14*	4.7µM*	0%	-35%
CC(Oc1ccc(Br)cc1)C(=O)NCC(C)(C)N1CCOCC1 (stereo not given)	4%	.	.	2%	3%	.
CCc1ccccc1OCC(=O)Nc1cccc(S(=O)(=O)NCc2ccco2)c1	?	.	.	?	0%	.
O=C(O)Cc1c(-c2ccccc2)c2cc(Cl)ccc2[nH]c1=O	9%	-5	7	-22%	-2%	0%
COc1ccc([N+](=O)[O-])cc1NC(=O)c1ccccc1N(C)S(C)(=O)=O	-22%	-24	0	?	3%	.
C#Cc1ccc([C@@H]2C=C(C(=O)NCc3nc4ccccc4[nH]3)O[C@H](OCC)[C@H]2CCCO)cc1	?	-2	-1	?	1%	-36%
O=c1[nH]c2ccccc2nc1NCc1ccccc1	23%	13	10	4.7µM*	-1%	-12%
CC1CCCC(NC(=O)COC(=O)CN2C(=O)C3CCCCC3C2=O)C1C (stereo not given)	7%	-6	-4	?	1%	-1%
Cc1ccc2nc(SC(C)C(=O)NCc3ccc4c(c3)OCO4)[nH]c2c1 (stereo not given)	2%	-8	-2	?	-2%	-3%
O=C(c1ccco1)N1CCN(C(=O)c2ccccc2NS(=O)(=O)c2ccc(F)cc2)CC1	-37%	-3	13	0%	-1%	.
COc1ccccc1N1CCN(C(=O)C(=O)c2c(C)[nH]c3ccccc23)CC1	-4%	-12	-7	?	8%	-15%
Cn1c(SCC(=O)Nc2nc3c(s2)CCCC3)nnc1-c1ccccc1	-21%	9	-1	0%	0%	-2%
Cc1cccc(N2CCN(C(=O)c3cn4ccccc4n3)CC2C)c1 (stereo not given)	-4%	-4	8	-16%	-1%	1%
O=C(CCCOc1ccc(Cl)cc1Cl)Nc1ccccc1C(=O)O	53%	84*	42*	54%	2%	-2%
COc1ccc(CN2C(=O)C(Cc3ccccc3)Nc3ncnc(N4CCCCC4)c32)cc1 (stereo not given)	5.2µM*	.	.	12µM*	1%	.
O=C(Nc1cc(F)c(Br)cc1F)c1ccc(Cl)cc1	114%	111*	34*	177%	-1%	2%
O=C(N/N=C/c1ccc([N+](=O)[O-])o1)c1cn2ccc3ccccc3c2n1	1.3µM*	-2	-2	?	1%	-3%
Cc1[nH]c2ccc(C(=O)OCCN(C)C)cc2c1C	71%	16	9	4.7µM*	6%	-33%
SMILES	Pf growth 48h	Shiga toxin inh	CHX counter	Pf growth 96h	SARS PLP yeast	NS1 inh
CCOC(=O)C1CCN(CC(=O)Nc2ccc(S(=O)(=O)N3CCC(C)CC3)cc2)CC1	?	-4	-1	?	0%	-6%
Cc1ccc(-c2nc(C(=O)NCC3CCCO3)cc3c2[nH]c2ccccc23)cc1 (stereo not given)	7.4µM*	10	-3	?	-12%	-18%
N#C/C(=C\c1ccccc1)C(=O)NC1CC1	8%	5	8	16%	-4%	0%
O=C(Nc1ccc(N2CCN(C(=O)c3ccco3)CC2)cc1)c1ccccc1Br	?	-30	9	2%	1%	8%
CC1(C)CC(C)(c2ccc(O)cc2O)N(c2cccc(Cl)c2)C(=S)N1 (stereo not given)	4.1µM*	-6	-4	?	16%	-4%
O=C(c1cc(-c2ccco2)on1)N1CCOCC1	56%	47*	27*	0%	0%	-6%
CNC(=O)c1oc(-c2ccccc2)nc1C	3%	11	-4	21%	-1%	1%
Oc1cccc(/C=N/N2CCN(c3ccccn3)CC2)c1	53%	128*	40*	59%	0%	-6%
COc1ccc2[nH]c3c(c2c1)CCN1C(=O)C(CC(=O)NCCc2ccccn2)C[C@H](C(=O)N2CCCCC2)[C@@]31C (stereo not given in full)	.	.	.	.	-13%	.
CC(C)(C)OC(=O)C[C@H]1C/C=C\C[C@H](CC(=O)N[C@@H](CO)Cc2ccccc2)C(=O)N[C@H](C(C)(C)C)COC1=O	.	.	.	.	3%	.
CCc1ccc(/C=C2\Oc3cc(OS(C)(=O)=O)ccc3C2=O)cc1	-11%	-7	14*	0%	-18%	2%
Cc1ccc(C(=O)NC2CCCCCC2)cc1S(=O)(=O)N1CCOCC1	-27%	30	28*	-20%	-2%	-6%
CCCCOCCCN1CC(=O)N2[C@@H](Cc3c([nH]c4ccccc34)C2(C)C)C1=O	?	-3	-3	9.3µM*	-1%	1%
CCOC(=O)N1CCC(N2CCCC(C(=O)c3cccc(OC)c3)C2)CC1 (stereo not given)	?	12	-2	?	-4%	-4%
COc1cc(NC(=S)N2CCN(c3ccccn3)CC2)cc(OC)c1OC	1%	-1	-3	-23%[5.75 µM]	1%	-3%
O=C(Nc1nccs1)c1ccc2ccccc2c1	15%	79*	52*	-17%	2%	-28%
CCc1nnc(NC(=O)c2ccc(S(=O)(=O)N3CCCC(C)C3)cc2)s1 (stereo not given)	20%	-5	-1	34%	-2%	3%
O=C(NCc1ccccn1)c1ccc(-c2ccccc2)cc1	48%	64*	36*	68%	-2%	-3%
CC(C)Cn1c(CN2CCN(c3ccccc3F)CC2)nc2c1c(=O)[nH]c(=O)n2C	15%	-4	-2	16%	-4%	9%
Cc1cc(NC(=O)c2ccc(Cl)cc2)ccc1NC(=O)c1ccccc1Cl	12%	10	7	3.7µM*	0%	-12%
Cc1cc(C)n(-c2ccc(C(=O)Nc3sccc3C(N)=O)cc2)n1	.	47*	35*	233%	-10%	-16%
Clc1cccc(/C=N/Nc2ncnc3ccccc23)c1	-75%	62*	35*	?	-11%	-111%
Cc1ccc(C)c(S(=O)(=O)NCc2ccc(C(=O)N3CCCCC3C)cc2)c1 (stereo not given)	.	-10	-7	4.1µM*	1%	-3%
